Active and inactive are the calls of the source. How the source made its calls: active means hit-call score of the fitted dose curve at least 0.9, where 1 is the maximum; inactive means score below 0.9.

A short description of this experiment: ATG_M_19_CIS: Attagene CIS-FACTORIAL HepG2 Assay for M19 Transcription Factor (Internal Marker) (AID 2282939). Particulars: HepG2 Attagene CIS-FACTORIAL M19 internal marker reporter; actives raise or lower the signal. Summed up: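 HepG2, MRTU transient transfection, 24 h dosing. Total RNA → RT-PCR → 6-FAM primer extension → HpaI digest → CE fluorescence. Bidirectional curve fit, DMSO negative control.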
In the case of `CC(C)=CCC[C@H](C)CCO`, the result was inactive.

For `CCCCC/C=C\C/C=C\CCCCCCCC(=O)OC`, the molecule was called inactive.

For the molecule `S=C(NC1CCCCC1)NC1CCCCC1`, the result was inactive.

For the molecule `Cc1cccc(OCCOc2cccc(C)c2)c1`, the outcome was inactive.

Take `O=S(=O)(Oc1ccc(Cl)cc1Cl)c1ccccc1`: the result was inactive.

Take `CC(C)CCCC(C)CC=O` (configuration not stated): the result was inactive.

`CC(C)(C)C(=O)CCc1ccc(Cl)cc1`: the molecule was called inactive.

Regarding `O=CN1CCCCC1`, the molecule was called inactive.

`O=Cc1ccc(CO)o1`: the molecule was classed as inactive.

With `CO[Si](CCC1CCC2OC2C1)(OC)OC` (configuration not stated), the result was inactive.

Regarding `N#[N+]c1ccc2c(S(=O)(=O)[O-])cccc2c1O`, the molecule was classed as inactive.

`Cc1cc(=O)n(-c2ccccc2)n1C`: the call was inactive.

For the molecule `N[C@H]1C(O)O[C@H](CO)[C@H](O)[C@@H]1O` (some centres not stated), the molecule was classed as inactive.

For `O=C(c1ccccc1)c1ccc(O)c(O)c1O`, the outcome was inactive.

`Cc1cccc(C(=O)O)c1`: the outcome was inactive.

Turning to `COC(=O)c1c(C)cc(O)c(C)c1O`, the outcome was inactive.

`Cc1cc(C)c(C)c(O)c1`: the molecule was classed as inactive.

Consider `O=S1(=O)OC(c2ccc(O)cc2)(c2ccc(O)cc2)c2ccccc21`, for which the result was inactive.

In the case of `CCN(Cc1cccc(S(=O)(=O)O)c1)c1ccc(C(=C2C=CC(=[N+](CC)Cc3cccc(S(=O)(=O)[O-])c3)C=C2)c2ccccc2)cc1`, the molecule was called inactive.

With `O=C(Nc1ccccc1)c1ccccc1O`, the molecule was classed as inactive.

On to `CC(=O)NS(=O)(=O)c1ccc(N)cc1`, for which the result was inactive.

As to `CCO[Si](CCCN=C=O)(OCC)OCC`, the result was inactive.

For `C=C(C)CCO`, the molecule was called inactive.

For the molecule `CCCCCCCCCCc1ccccc1`, the call was inactive.

Regarding `CCCCCCC(O)CO` (configuration not stated), the call was inactive.

Regarding `CCOC(=O)[C@H](C)O`, the outcome was inactive.

For the molecule `CC(=O)OCCC1CCCCC1`, the result was inactive.

These data come from PubChem BioAssay (EPA / NIEHS).
